Assay [1] deals with Wnt5a (protein binding on small-molecule microarray). Put plainly: Wnt5a binders on small-molecule microarray, primary screen, biophysical, 635/667 nm fluorescence (AID 1142).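 Further: fluorescence read at 667 nm with signal to noise per printed feature.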 As to conditions: 635 nm fluorescence, higher = more signal.
Assay [2] in a line: cell viability in Huh7 cells, primary screen, cytotoxicity control for HCV replication inhibitor project, CellTiter-Glo luminescence, basal, 48 h (AID 1143).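 Further: Huh7 hepatoma cells carrying a hepatitis C replication reporter with no stimulus; test concentration not given here.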 To be noted: Huh7 HCV replicon, higher = more signal, called active from +8 up or from −8 down.
Assay [3] in a line: P. aeruginosa biofilm formation inhibitors, primary screen, PAO1 strain, BacTiter-Glo luminescence, LB-PBS (AID 1144). To be noted: 12 h, higher = more signal.
The nature of assay [4]: CREB reporter modulators without forskolin, primary screen, cell-based, PC12, CRE-LacZ reporter, unstimulated (AID 1145). To be noted: no forskolin, luminescence, 4.5 h, higher = more signal, called active from +8 up or from −8 down.
Assay [5] in a line: CREB reporter modulators under forskolin, primary screen, cell-based, PC12, CRE-LacZ reporter, forskolin-stimulated (AID 1146).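 Further: PC12 cells with 6xCRE LacZ reporter stimulated by forskolin 10 µM; beta-galactosidase reporter signal reflecting CREB driven transcription.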 As to conditions: luminescence, 4.5 h, higher = more signal, called active from +8 up or from −8 down.
The target in assay [6] is Streptavidin (Streptomyces avidinii) (UniProt P22629). Put plainly: streptavidin binders on small-molecule microarray, primary screen, artefact control for SMM compound annotation, biophysical, 635/667 nm fluorescence (AID 1147).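 Further: signal reflects streptavidin binding to arrayed compounds as a control protein.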 As to conditions: streptavidin binding, higher = more signal.
A short description of assay [7]: small-molecule binders of probe aInhba, primary screen, biochemical, small-molecule microarray, 635/667 nm fluorescence (AID 1148).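 Further: score merges 667nm spot fluorescence with signal-to-noise for antibody binding to printed compounds.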 To be noted: higher = more signal.
For assay [8], the target named is Torsin-1A (Homo sapiens) (UniProt O14656). Nature of the assay: torsin A binders from cell lysate, primary screen, small-molecule microarray, wild-type, 635/667 nm (AID 1149). To be noted: COS7 hTOR1A-WT lysate, 635 nm fluorescence, higher = more signal.
For assay [9] the target is unchanged. Put plainly: small-molecule binders of mutant TOR1A in lysate, primary screen, cell lysate, small-molecule microarray, COS7 lysate, 635/667 nm fluorescence (AID 1150).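 Further: score pools 667 nm emission and signal to noise measuring lysate protein binding.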 As to conditions: COS7 hTOR1A mutant lysate, 635 nm fluorescence, higher = more signal.
Assay [10] deals with Sonic hedgehog protein (Shh). Put plainly: small-molecule binders of Shh protein, primary screen, biochemical, small-molecule microarray, 635/667 nm fluorescence (AID 1151).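 Further: Shh protein binding to compounds spotted on small-molecule microarray slides; score combines spot fluorescence intensity with signal-to-noise across triplicate slides.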 To be noted: small-molecule microarray binding, 635 nm fluorescence; higher = more signal.
Assay [11] in a line: E. coli DRC41 culture turbidity changes, primary screen, E. coli filamentation inducer project, strain DRC41, OD650, 48 h (AID 1152).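 Further: E. coli MC1000 strain DRC41 lacking acrAB efflux pump and sulA.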 To be noted: E. coli DRC41 (acrAB sulA), higher = more signal, called active from +8 up or from −8 down.
Assay [12] can be described thus: small-molecule binders of probe aLefty1, primary screen, biochemical, small-molecule microarray, 635/667 nm fluorescence (AID 1153).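 Further: score merges spot fluorescence with signal-to-noise ratio from the scanned slide images.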 As to conditions: higher = more signal.
Assay [13] can be described thus: PSAC antagonists in infected red cells, primary screen, cell-based, P. falciparum Indochina, OD700, 1 h (AID 1154). To be noted: P. falciparum Indochina infected RBC osmotic lysis, higher = more signal, called active from +8 up or from −8 down.
Assay [14] is described as follows: PSAC antagonists in infected red cells, primary screen, cell-based, P. falciparum Indochina, OD700, 2 h (AID 1155).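 Further: lysis reports solute entry through the parasite surface anion channel PSAC; channel blockers reduce lysis of infected cells.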 To be noted: P. falciparum Indochina infected erythrocytes, osmotic lysis OD700; higher = more signal, called active from +8 up or from −8 down.
Assay [15] in a line: osmotic lysis modulators in infected erythrocytes, primary screen, PSAC antagonist project, cell-based, P. falciparum Indochina, OD700, 3 h (AID 1156). To be noted: higher = more signal, called active from +8 up or from −8 down.
Assay [16] is described as follows: PSAC antagonists in infected red cells, primary screen, cell-based, P. falciparum Indochina, OD700, 18 h (AID 1157). To be noted: P. falciparum Indochina infected erythrocytes, osmotic lysis OD700, 18 h; higher = more signal, called active from +8 up or from −8 down.
Assay [17] is described as follows: modulators of S6 phosphorylation in cells, primary screen, cell-based, A549, cytoblot, luminescence, serum-stimulated (AID 1158).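 Further: serum-stimulated A549 lung adenocarcinoma cells; signal is phosphorylated S6 detected by cytoblot immunostaining with HRP secondary.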 To be noted: A549 phospho-S6 cytoblot, 5 h, higher = more signal.
The target in assay [18] is NADPH oxidase 2 (Homo sapiens) (UniProt P04839). Put plainly: NOX2-dependent H2O2 signal modulators, primary screen, NOX inhibitor project, cell-based, HEK293-NOX2, PMA-stimulated, Amplex Red fluorescence (AID 1159). Further: test concentration not given here. To be noted: 45 min, higher = more signal, called active from +8 up or from −8 down.
The target of assay [19] is NADPH oxidase 4 (Homo sapiens) (UniProt Q9NPH5). Put plainly: NOX4-dependent H2O2 signal modulators, primary screen, NOX inhibitor project, cell-based, HEK293-NOX4, tetracycline-induced, Amplex Red fluorescence (AID 1160). To be noted: 45 min, higher = more signal, called active from +8 up or from −8 down.
Assay [20] addresses NADPH oxidase 5 (Homo sapiens) (UniProt Q96PH1). Put plainly: NOX5-dependent H2O2 signal modulators, primary screen, NOX inhibitor project, cell-based, HEK293-NOX5, Amplex Red fluorescence (AID 1161). To be noted: HEK293-NOX5, ionomycin, 45 min, higher = more signal.

Active and inactive are the calls of the source. Unless noted, how the calls were made is not given here.

Chain of Torsin-1A (Homo sapiens) (O14656 whole entry, looked up): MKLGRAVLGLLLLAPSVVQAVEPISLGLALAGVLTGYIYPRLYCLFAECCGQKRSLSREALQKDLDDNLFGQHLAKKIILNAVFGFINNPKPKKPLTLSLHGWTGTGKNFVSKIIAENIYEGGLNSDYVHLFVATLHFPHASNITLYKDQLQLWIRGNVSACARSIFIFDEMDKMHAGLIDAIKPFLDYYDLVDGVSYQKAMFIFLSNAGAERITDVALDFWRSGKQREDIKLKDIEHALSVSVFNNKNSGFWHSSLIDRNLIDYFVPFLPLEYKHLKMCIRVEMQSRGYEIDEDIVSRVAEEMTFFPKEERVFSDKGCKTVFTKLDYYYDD
Chain of NADPH oxidase 2 (Homo sapiens) (P04839 whole entry, looked up): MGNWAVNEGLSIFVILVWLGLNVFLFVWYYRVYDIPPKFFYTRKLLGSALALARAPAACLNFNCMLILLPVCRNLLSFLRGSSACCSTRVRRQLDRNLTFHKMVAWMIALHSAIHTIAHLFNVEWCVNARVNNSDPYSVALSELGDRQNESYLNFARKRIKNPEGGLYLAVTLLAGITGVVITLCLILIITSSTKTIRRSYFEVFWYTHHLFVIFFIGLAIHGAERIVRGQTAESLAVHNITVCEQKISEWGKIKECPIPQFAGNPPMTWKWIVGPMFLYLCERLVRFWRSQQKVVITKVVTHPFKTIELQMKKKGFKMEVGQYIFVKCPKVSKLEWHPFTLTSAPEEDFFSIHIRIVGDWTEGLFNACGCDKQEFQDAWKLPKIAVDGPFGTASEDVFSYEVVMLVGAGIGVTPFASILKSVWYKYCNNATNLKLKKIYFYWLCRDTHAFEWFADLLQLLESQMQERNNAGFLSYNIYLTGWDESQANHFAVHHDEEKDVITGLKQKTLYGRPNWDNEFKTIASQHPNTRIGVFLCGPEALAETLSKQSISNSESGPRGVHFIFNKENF
Chain of NADPH oxidase 5 (Homo sapiens) (Q96PH1 whole entry, looked up): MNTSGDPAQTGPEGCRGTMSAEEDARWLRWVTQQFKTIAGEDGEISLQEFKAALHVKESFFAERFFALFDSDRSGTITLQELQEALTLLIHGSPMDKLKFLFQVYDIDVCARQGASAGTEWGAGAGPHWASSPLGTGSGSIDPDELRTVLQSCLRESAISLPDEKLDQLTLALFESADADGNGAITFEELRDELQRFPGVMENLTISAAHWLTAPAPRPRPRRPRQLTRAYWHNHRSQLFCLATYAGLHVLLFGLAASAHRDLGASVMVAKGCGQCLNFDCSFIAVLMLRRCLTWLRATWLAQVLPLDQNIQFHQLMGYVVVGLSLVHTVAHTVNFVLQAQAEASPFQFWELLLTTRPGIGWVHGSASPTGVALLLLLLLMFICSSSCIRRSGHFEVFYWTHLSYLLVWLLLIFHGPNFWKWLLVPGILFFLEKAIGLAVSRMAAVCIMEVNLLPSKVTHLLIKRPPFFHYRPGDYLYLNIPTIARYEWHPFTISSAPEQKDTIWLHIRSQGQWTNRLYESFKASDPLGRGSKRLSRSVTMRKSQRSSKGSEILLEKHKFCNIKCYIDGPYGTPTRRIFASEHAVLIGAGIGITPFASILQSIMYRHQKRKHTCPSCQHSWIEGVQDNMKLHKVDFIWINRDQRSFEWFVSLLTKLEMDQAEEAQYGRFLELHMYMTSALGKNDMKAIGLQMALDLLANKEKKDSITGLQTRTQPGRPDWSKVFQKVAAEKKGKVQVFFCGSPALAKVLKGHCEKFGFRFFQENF
Chain of Streptavidin (Streptomyces avidinii) (P22629 whole entry, looked up): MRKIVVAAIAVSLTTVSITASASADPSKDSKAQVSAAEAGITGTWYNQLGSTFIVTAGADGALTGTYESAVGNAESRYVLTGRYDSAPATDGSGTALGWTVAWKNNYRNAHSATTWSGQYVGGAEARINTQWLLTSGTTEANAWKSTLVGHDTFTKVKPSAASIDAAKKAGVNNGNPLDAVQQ
Chain of NADPH oxidase 4 (Homo sapiens) (Q9NPH5 whole entry, looked up): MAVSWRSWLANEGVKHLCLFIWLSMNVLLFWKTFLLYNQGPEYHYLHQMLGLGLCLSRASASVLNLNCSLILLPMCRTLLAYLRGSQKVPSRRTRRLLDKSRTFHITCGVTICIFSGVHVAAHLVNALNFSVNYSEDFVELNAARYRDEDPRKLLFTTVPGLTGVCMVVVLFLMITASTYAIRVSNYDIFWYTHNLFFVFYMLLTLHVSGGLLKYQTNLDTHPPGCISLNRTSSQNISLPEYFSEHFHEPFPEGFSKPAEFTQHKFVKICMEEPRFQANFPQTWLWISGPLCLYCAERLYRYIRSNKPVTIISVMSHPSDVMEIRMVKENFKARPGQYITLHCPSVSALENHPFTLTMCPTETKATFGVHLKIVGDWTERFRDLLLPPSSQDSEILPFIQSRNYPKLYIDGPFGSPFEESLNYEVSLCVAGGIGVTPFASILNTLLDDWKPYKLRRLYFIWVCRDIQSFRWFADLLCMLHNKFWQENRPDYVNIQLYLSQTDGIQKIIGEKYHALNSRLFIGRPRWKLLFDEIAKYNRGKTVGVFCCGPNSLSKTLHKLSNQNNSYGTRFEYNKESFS

Take `CC(CO)N1C(=O)[C@]2(C)C3C(=O)OCCC/C=C\[C@H]3OC23C=CCN(c2ccc(Cl)cc2)C(=O)[C@@H]13` (stereo not given in full): the composite z-score in [1] was -0.313; in [6], -0.741; in assay [7] it was -0.316; with Torsin-1A (Homo sapiens) [8] it was -0.775; with Torsin-1A (Homo sapiens) [9] it was -0.734; in assay [10], 0.0223. Further, the composite z-score in assay [12] was -0.062. Besides, the z-score in assay [2] was 0.612 (inactive); in [3] it was -1.53 (inactive); in assay [4], 0.187 (inactive); in assay [5], -0.592 (inactive); in assay [11], 0.79 (inactive); in assay [13], 0.423 (inactive). For the same molecule, the z-score in assay [14] is 0.576 (inactive); in assay [15], 1.94 (inactive); in assay [16], 0.5 (inactive); in [17], -0.021; in [18], 1.25 (inactive); in assay [19] it was -0.0121 (inactive). Also, the z-score in [20] was 1.33.

For `CC(C)c1ccc(NN2C(C(O)c3ccc(F)cc3)C=CC3C(=O)N(c4ccccc4)C(=O)C32)cc1` (stereo not given), the composite z-score was 0.306 in assay [1]; 1.7 in [6]; 0.324 in assay [7]; -0.448 with Torsin-1A (Homo sapiens) [8]; 0.0626 with Torsin-1A (Homo sapiens) [9]; -0.0155 in assay [10]. The composite z-score in assay [12] was 0.498. In addition, the z-score in assay [2] is -0.953 (inactive); in [3] it was -1.63 (inactive); in assay [4] it was 0.812 (inactive); in [5], 0.3 (inactive); in assay [11], -0.601 (inactive); in assay [13] it was 3.82 (inactive). Moreover, the z-score in assay [14] was 1.76 (inactive); in assay [15] it was 0.0964 (inactive); in assay [16], 1.44 (inactive); in assay [17] it was -1.05; in assay [18] it was -1.15 (inactive); in assay [19] it was -2.78 (inactive). Further, the z-score in assay [20] is -2.6.

With `O=C1N(Cc2ccccc2)c2ccccc2C[C@]12N=C(c1ccc(OCCCO)cc1)O[C@@H]2c1ccccc1`, the composite z-score in assay [1] is 0.0361; in assay [6], 0.0469; in [7] it was -0.0221; with Torsin-1A (Homo sapiens) [8] it was -0.569; with Torsin-1A (Homo sapiens) [9] it was 0.812; in assay [10], 0.837. This molecule gave a composite z-score in assay [12] of -0.0968. The z-score is -4.72 (inactive) in assay [2]; -0.126 (inactive) in assay [3]; 1.75 (inactive) in [4]; -1.08 (inactive) in [5]; -0.522 (inactive) in [11]; 24.8 (active) in [13]. For the same molecule, the z-score in [14] is 15.7 (active); in assay [15], 1.41 (inactive); in assay [16], 2.71 (inactive); in [17], -0.027; in assay [18] it was -0.73 (inactive); in assay [19], 0.472 (inactive). Besides, the z-score in [20] is 0.0935.

As for `C=CC[C@@]1(C(=O)NCCCOC)N=C(c2ccc(OCCCO)cc2)O[C@@H]1c1ccccc1N=[N+]=[N-]`, the composite z-score in [1] was 0.452; in assay [6] it was 0.77; in [7] it was 0.0713; with Torsin-1A (Homo sapiens) [8] it was -0.668; with Torsin-1A (Homo sapiens) [9], -0.112; in [10], -0.388. In [12], this molecule gave a composite z-score of 0.545. Moreover, the z-score in assay [2] is -2.67 (inactive); in assay [3] it was -1.75 (inactive); in assay [4], -0.711 (inactive); in assay [5], -0.66 (inactive); in assay [11], 1.37 (inactive); in assay [13], 30.7 (active). Also, the z-score in assay [14] was 29.4 (active); in assay [15] it was 1.93 (inactive); in [16] it was 2.16 (inactive); in [17], -0.217; in assay [18] it was -3.32 (inactive); in assay [19], -0.66 (inactive). Also, the z-score in [20] is -1.64.

These data come from PubChem BioAssay.
